D3 antag: D3 dopamine receptor (human) antagonism; P35462; D3R cells, DiscoveRx beta-arrestin luminescence, antagonist mode; stronger effect = lower value; max response, negative = inhibition, %; actives 2.5% (n = 360,000); AID 652054; in the data active means max response below about -50%; inconclusive means no clear call, values can overlap the other calls; further: on the % scale 0 is the no-effect control and ±100 the full control effect
Target sequence (P35462 whole entry, looked up): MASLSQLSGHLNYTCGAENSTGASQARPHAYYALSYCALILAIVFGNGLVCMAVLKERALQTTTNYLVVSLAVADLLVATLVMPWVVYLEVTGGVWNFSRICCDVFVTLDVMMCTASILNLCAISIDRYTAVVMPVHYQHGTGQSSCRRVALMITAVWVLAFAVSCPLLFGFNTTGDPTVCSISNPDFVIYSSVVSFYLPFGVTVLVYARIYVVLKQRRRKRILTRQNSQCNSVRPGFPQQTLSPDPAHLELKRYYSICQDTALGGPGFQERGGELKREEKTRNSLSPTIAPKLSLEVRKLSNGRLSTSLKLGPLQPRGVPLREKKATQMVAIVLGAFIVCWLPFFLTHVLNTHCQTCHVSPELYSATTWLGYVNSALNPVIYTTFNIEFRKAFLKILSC
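Cells expressing the human receptor were seeded at 1500 cells/well, incubated overnight at 37 degrees C in 5% CO2, then exposed to library compounds with dopamine controls for 90 minutes at 37 degrees C before luminescent detection.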
GLP1R inv ag: GLP-1 receptor (human) inverse agonism. HEK293 GLP-1R CRE-luciferase, luminescence, 24 h; GLP-1R form is constitutively active. Potency, µM (top dose mostly 38.3 µM), for inactives: at the top dose activity change, negative = inhibition, most hits filed as inhibitors. P43220. AID 624417. actives 1.6% (n = 410,000); further: potency means the concentration at half of the fitted maximal effect; on the % scale 0 is the no-effect control and ±100 the full control effect; nearly all actives have a fitted effect of over 55% in size
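Inverse agonism was detected as reduced cAMP-driven luciferase luminescence after 24 h compound treatment. The cells were HEK293 clones expressing constitutively active human GLP-1R with the reporter. Reporter-only and GPR119 cell lines served as counterscreen controls.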
GLP-1R agonist: activates the human GLP-1 receptor | P43220 | HEK293 GLP-1R CRE-luciferase, luminescence, 4-6 h; cells express a hypersensitive GLP-1R form | Potency, µM (doses to about 45.6 µM), for inactives: top-dose activation, most hits filed as activators | actives 0.007% (n = 380,000) | AID 624172; further: potency means the concentration at half of the fitted maximal effect; % of control where 0% means no effect
D3 ag: activates the human D3 dopamine receptor | P35462 | max activation, % | D3R DiscoveRx beta-arrestin cells, luminescence, 90 min | actives 0.58% (n = 410,000); in the data active means max activation above about 30%; further: 0% is about no effect
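Cells at 1500/well, incubated overnight, then treated with pinned compounds (dopamine as control) for 90 min at 37 degrees C. DiscoveRx reagent added for 30 - 60 minutes at room temperature; luminescence read.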
* hit, by the source's call; ? = inconclusive; . = no result shown; ! = a repeat was not active. Shown are actives, neighbours in structure and some others; about 4.3% of the full set was active somewhere. Unless noted, the call rests on the fitted dose curve; in most records, active means well fitted curve in the direction sought with a large enough effect; inconclusive means small, poorly fitted or top-dose-only effect, or another doubt; inactive means no such curve, though single readings can be large; an effect the other way counts as inactive or inconclusive.

SMILES	D3 antag	GLP1R inv ag	GLP-1R agonist	D3 ag
Cn1c(=O)c2c(-c3ccc(Cl)cc3)ccnc2n(C)c1=O	.	12%	1%	-4
Cc1ccc(CCNC(=O)C2CCN(c3nnc(C)c4c(C)n(-c5ccccc5)nc34)CC2)cc1	.	17%	.	-13
Cc1ccc(OCCN2CCN(C(=O)CCC(=O)Nc3nnc(CC(C)C)s3)CC2)cc1	10	?	8%	72*
CCOc1nc(NC(=O)NS(=O)(=O)Oc2cccc(Cl)c2)nc(-c2ccccc2)n1	21	13%	0%	8
CN(C)C1(CN=Cc2cc(Cl)cc([N+](=O)[O-])c2O)CCCCC1	-68*	-32%	0%	-7
CC(=O)Nc1ccc(/C=N/NC(=O)CCN2CCN(c3ccccc3)CC2)cc1	-84*	4%	-1%	-4
Fc1ccccc1C1c2cccn2CCN1C(=S)Nc1cccc(Br)c1 (centres undefined)	-4	-8%	-1%	-2
CC(C)(C)C1=CC(=Nc2ccccc2N)C=C(C(C)(C)C)C1=O	-51*	?	2%	-3
CC(C)(C)NC(=O)CN(Cc1cccs1)C(=O)CCN1CCc2ccccc21	-4	?	5%	0
CN1CCN(Cc2ccc(Sc3ccc(Cl)cc3)c([N+](=O)[O-])c2)CC1	-55*	-65%	3%	-44
CCN1CCN(Cc2ccc(NC(=O)c3cc(NC(=O)c4cnnc5ccccc45)cc(OC)c3)cc2C(F)(F)F)CC1	?	8.9µM*!	2%	-11
CCOC(=O)c1cccc(Nc2c3c(nc4ccccc24)CCC3)c1	.	?	.	-16
O=C1C(=O)c2ccccc2C(O)=C1c1ccccc1F	-72*	8%	-6%	-41
CCNc1cc2oc(=O)c(CN3CCOCC3)c(C)c2cc1C	-67*	?	-4%	-12
COc1ccc(C(=O)NC2CC3CCCC(C2)N3CC(C)C)cc1 (centres undefined)	2	2%	0%	-6
O=C(CSc1cccc2cccc(Cl)c12)NCc1cccs1	0	?	12%	-1
CC1(C)CC(=O)C2=C(C1)N=C1SCCC(=O)N1C2c1ccccc1 (centres undefined)	-53*	5%	2%	-2
O=C(NCCCN1CCN(c2ccccc2)CC1)c1ccc2nc(CCc3ccccc3)oc2c1	.	16%	.	12
COc1ccc(C2CC(c3ccc4ccccc4c3)=NN2C(=O)CNC2CCCCC2)cc1 (centres undefined)	-4	?	-2%	1
Cc1oc(-c2cccs2)nc1CN1CCC(c2ccccc2)CC1	-91*	-27%	-4%	-27
O=C(C(c1ccccc1)N1CCOCC1)N1CCOCC1 (centres undefined)	-26	1%	6%	2
Nc1c2c(nc3ccccc13)N(C1CCCCC1)CC2	-83*	?	1%	0
Cc1ccc(CC(C)(O)CC(C)(O)Cc2ccc(C)cc2)cc1 (centres undefined)	1	10µM*	6%	1
COc1ccc(-n2c(=O)c3sc4ccccc4c3n(CC(=O)N3CCCC3)c2=O)cc1	.	-8%	0%	3
CCOC(=O)c1ccc(NC(=O)Nc2ccc(F)cc2)cc1	28	4.5µM*	-6%	-4
SMILES	D3 antag	GLP1R inv ag	GLP-1R agonist	D3 ag
COc1ccc(C(=O)c2c(-c3ccc(OC)cc3)oc3ccccc23)cc1	-63*	?	-3%	-21
CCCn1c(CN2CCN(C(=O)OCC)CC2)nc2c1c(=O)n(C)c(=O)n2C	14	-15%	-5%	127*
COc1ccccc1CNc1ccc(-c2nc(-c3cccc(C)c3)no2)cc1[N+](=O)[O-]	.	14%	.	3
CCOC(=O)N1CCC(NC(=O)c2ccc3c(c2)N(Cc2ccccc2)C(=O)c2ccccc2S3=O)CC1 (centres undefined)	.	5%	1%	47*
CN1CCN(CCCNC(=O)CN2C(=O)COc3ccccc32)CC1	-20	-8%	1%	-23
COc1ccc(CN2CCN(CC3CC3)CC2CCO)c(C)c1C (centres undefined)	?	4%	-3%	-28
O=C(NCc1nnnn1-c1ccccc1)c1ccc2ccccc2c1	-6	4%	-2%	105*
COc1cc(/C=C2\N=C(C)OC2=O)cc(OC)c1OC	-24	14%	-7%	-4
Cc1cc(S(=O)(=O)N2CCCC2)c(C)s1	-4	0%	-6%	1
CC(C)n1c(=O)c2oc3ccccc3c2n(Cc2ccccc2F)c1=O	.	6%	.	6
Cc1ccc(-c2nnc3c4ccccc4c(C)nn23)cc1NC(=O)c1ccccc1	.	11%	.	5
Cc1ccc(NS(=O)(=O)c2ccc3nc(-c4ccccc4)[nH]c3c2)cc1Cl	.	10µM*	-5%	-6
Fc1ccccc1C1c2[nH]c3ccccc3c2CCN1Cc1ccoc1 (centres undefined)	1	8.9µM*	9%	0
Cc1nn(Cc2c(F)c(F)c(F)c(F)c2F)c(C)c1NC(=O)c1ccc(COc2ccccc2Cl)cc1	-16	-8%	1%	2
Cc1ccc(OCCCC(=O)Nc2ccc(Cl)c(S(=O)(=O)N3CCOCC3)c2)cc1	9	11µM*	-4%	1
C=CCN(CC=C)Cc1c(O)ccc2c1oc(=O)c1ccccc12	-62*	68%	6%	-29
COc1ccc(Cl)cc1NC(=O)CN(C)C(=O)Cc1ccc2c(c1)CCC2	-17	?	11%	-4
CCSc1ncc(Cl)c(C(=O)N(Cc2ccccc2)Cc2ccco2)n1	.	10µM*	.	-6
CCn1cc(C(=O)NCCCOC(C)C)c(=O)c2cc(S(=O)(=O)N3CCc4ccccc4C3)ccc21	.	2%	.	-15
COc1cccc(CN(C)CC(=O)Nc2sc3c(c2C#N)CCC3)c1OC	4	5%	2%	18
CC1(c2ccccc2)CC(C)(C)N2C(=O)C3(C(C#N)=C(N)Oc4cc(O)ccc43)c3cccc1c32 (centres undefined)	-4	5.6µM*	-13%	-5
Cc1ccccc1N1CCN(CCC(=O)Nc2ccc(F)cc2)CC1	-84*	?	0%	10
CCOC(=O)c1cnc2ccc(OCC)cc2c1NCc1ccccc1	15	-5%	-2%	48*
O=[N+]([O-])c1cccnc1N1CCC(c2cc(-c3cccc(C(F)(F)F)c3)n[nH]2)CC1	?	8.9µM*	-5%	-5
NC(N)=NCCCC(NC(=O)c1ccccc1)C(=O)Nc1ccc([N+](=O)[O-])cc1 (centres undefined)	-94*	-8%	8%	-44
Cc1oc(-c2cccc(Cl)c2)nc1CN1CCC(C(=O)NCc2ccc(F)cc2)CC1	.	-19%	.	-16
COc1cc(OC)nc(Oc2ccccc2/C=N/O)n1	22	15%	-8%	5
